Laboratory results taken from PubChem BioAssay (NCATS).
Records with an inconclusive call do not appear. Activity calls are given as the source filed them. Unless noted, the call rests on the fitted dose curve; in most records, active means well fitted curve in the direction sought with a large enough effect; inconclusive means small, poorly fitted or top-dose-only effect, or another doubt; inactive means no such curve, though single readings can be large; an effect the other way counts as inactive or inconclusive.

How the values were obtained:
[1] = biological target: Voltage-gated inwardly rectifying potassium channel KCNH2 (Homo sapiens) (UniProt Q12809); assay: qHTS Assay for Small Molecule Inhibitors of the Human hERG Channel Activity (AID 588834);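 further: lower thallium flux fluorescence means stronger hERG block; nearly all actives have a fitted effect of over 50% in size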; further: potency means the concentration at half of the fitted maximal effect
Voltage-gated inwardly rectifying potassium channel KCNH2 (Homo sapiens), sequence (Q12809 whole entry, looked up): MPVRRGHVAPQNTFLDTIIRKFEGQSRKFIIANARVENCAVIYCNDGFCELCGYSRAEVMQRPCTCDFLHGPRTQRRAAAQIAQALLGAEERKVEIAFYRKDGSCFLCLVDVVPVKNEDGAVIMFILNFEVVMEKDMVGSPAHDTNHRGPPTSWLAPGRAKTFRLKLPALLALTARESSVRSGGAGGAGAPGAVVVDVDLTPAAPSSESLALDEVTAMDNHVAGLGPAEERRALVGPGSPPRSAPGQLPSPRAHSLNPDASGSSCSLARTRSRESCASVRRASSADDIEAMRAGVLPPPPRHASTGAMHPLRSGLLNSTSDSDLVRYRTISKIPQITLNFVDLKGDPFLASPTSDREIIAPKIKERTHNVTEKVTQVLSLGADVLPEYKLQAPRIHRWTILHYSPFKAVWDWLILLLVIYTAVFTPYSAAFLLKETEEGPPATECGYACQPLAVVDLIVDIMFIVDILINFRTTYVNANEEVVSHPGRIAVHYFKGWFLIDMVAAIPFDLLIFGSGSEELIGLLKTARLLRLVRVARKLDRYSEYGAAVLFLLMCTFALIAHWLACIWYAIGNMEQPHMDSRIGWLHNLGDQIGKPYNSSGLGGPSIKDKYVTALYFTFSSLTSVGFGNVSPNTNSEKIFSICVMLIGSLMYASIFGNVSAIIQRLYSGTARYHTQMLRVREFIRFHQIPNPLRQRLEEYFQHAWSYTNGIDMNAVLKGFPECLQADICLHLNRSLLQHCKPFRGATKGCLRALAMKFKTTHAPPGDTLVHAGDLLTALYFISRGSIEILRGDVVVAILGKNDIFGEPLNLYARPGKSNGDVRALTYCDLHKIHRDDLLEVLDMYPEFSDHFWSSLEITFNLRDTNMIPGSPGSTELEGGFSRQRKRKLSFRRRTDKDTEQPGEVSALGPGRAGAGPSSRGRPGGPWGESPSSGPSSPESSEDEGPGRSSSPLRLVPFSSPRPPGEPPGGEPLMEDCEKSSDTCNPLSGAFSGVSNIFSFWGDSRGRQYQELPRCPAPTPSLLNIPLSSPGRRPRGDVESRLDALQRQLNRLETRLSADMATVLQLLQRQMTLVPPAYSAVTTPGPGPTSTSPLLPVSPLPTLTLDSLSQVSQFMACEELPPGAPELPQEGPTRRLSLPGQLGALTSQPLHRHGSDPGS
How it was run: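 hERG block measured as reduced thallium-dye (FluxOR) fluorescence after stimulation buffer addition, read over 2 min. Cells were hERG-BacMam-transduced U2OS exposed to compound ~10 min […]; concentration-response fitted with Hill equation for AC50.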

[2] = biological target: Glutaminase kidney isoform, mitochondrial (Homo sapiens) (UniProt O94925); assay: qHTS for Inhibitors of Glutaminase (GLS): LOPAC Validation (AID 624146); further: nearly all actives have a fitted effect of over 60% in size; further: potency means the concentration at half of the fitted maximal effect
Glutaminase kidney isoform, mitochondrial (Homo sapiens), sequence (O94925 whole entry, looked up, canonical isoform): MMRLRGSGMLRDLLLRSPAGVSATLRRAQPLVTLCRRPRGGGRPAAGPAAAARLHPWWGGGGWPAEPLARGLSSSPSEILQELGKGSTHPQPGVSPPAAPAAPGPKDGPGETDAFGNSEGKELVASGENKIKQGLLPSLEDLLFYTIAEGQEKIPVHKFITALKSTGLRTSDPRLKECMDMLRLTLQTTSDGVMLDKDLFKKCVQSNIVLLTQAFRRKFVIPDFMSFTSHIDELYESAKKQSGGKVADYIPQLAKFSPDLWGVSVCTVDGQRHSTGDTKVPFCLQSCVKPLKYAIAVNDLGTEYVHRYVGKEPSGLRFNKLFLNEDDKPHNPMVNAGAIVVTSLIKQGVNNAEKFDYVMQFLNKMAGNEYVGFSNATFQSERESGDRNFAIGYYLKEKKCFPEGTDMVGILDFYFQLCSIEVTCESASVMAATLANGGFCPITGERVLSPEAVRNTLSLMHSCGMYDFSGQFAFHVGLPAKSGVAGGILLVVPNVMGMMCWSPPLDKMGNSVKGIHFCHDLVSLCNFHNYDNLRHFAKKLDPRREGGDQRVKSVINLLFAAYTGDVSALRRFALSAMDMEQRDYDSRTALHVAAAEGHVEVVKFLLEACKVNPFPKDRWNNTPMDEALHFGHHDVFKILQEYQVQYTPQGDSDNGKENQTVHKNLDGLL
How it was run: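 hKGA; 45 mM KH2PO4 pH 8.2 + 0.02% Tween-20; cpd via pin tool; 1 mM Gln soln; GluOx/HRP/Amplex Red; RT 30 min; fluor. t0 & final.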

[3] = qHTS of Trypanosoma Brucei Inhibitors: LOPAC Validation (AID 624147); further: 0% is about no effect
How it was run: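 T. brucei PYK with substrate was exposed to pin-transferred compounds across a concentration series, then started with 130 uM ADP (final). After 45 min at room temperature, Kinase-Glo Plus luminescence was read, normalized and curve-fitted.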

[4] = biological target: Glucagon-like peptide 1 receptor (Homo sapiens) (UniProt P43220); assay: qHTS of GLP-1 Receptor Agonists: LOPAC Validation (AID 624148);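 further: 0% is about no effect; higher luminescence signal means agonism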
Glucagon-like peptide 1 receptor (Homo sapiens), sequence (P43220 whole entry, looked up): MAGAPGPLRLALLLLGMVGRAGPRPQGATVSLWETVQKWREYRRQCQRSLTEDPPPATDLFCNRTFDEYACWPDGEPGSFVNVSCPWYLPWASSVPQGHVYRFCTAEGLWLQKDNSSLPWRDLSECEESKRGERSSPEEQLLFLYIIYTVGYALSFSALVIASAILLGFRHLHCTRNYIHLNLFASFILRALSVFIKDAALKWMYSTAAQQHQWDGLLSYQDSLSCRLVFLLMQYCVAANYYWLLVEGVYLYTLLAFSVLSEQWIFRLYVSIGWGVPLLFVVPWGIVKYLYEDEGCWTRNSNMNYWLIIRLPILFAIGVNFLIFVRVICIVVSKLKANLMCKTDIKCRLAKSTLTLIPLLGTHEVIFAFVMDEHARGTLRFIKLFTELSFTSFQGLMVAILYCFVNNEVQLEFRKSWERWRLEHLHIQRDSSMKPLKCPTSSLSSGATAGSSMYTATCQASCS
How it was run: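 HEK293 cells stably co-expressing a cAMP-responsive luciferase reporter and a hypersensitive GLP-1R were plated 12 h at 37 °C and exposed to compounds for 4-6 hr at 37 °C, 5% CO2. Luminescence was read 12 min after adding detection reagent.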

[5] = qHTS of Nrf2 Activators: LOPAC Validation (AID 624149); further: 0% is about no effect
How it was run: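 Following overnight seeding in 5% FBS OPTI-MEM, AREc32_Fluc cells receive compounds for a 24 hr incubation at 37 deg C with 5% CO2. Steady-Glo is added, and after 30 min at RT luminescence is recorded.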

[6] = HTS Assay for Allosteric Antagonists of the Human D2 Dopamine Receptor: Hit Validation in HTRF (AID 624455);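 further: stable D1 dopamine receptor cell line scored for blocking the D1 response; on the % scale 0 is the no-effect control and ±100 the full control effect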
How it was run: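 Validation of hits used D1 receptor stably expressed in cells with HTRF detection of response inhibition; origin screen measured calcium flux following EC80 dopamine in a force-coupled, inducible Hek293 Trex D2 cell line.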

[7] = qHTS assay for small molecule agonists of the antioxidant response element (ARE) signaling pathway (AID 651741; active means well fitted activation curve with a large enough effect in the signal ratio; the % refers to the signal ratio; further: % of control where 0% means no effect)
How it was run: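 Beta-lactamase reporter expression driven by the antioxidant response element in HepG2 cells was detected by fluorescence with LiveBLAzer B/G FRET substrate (2 h, room temperature) following 16 h compound treatment at 37 C.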

[8] = qHTS assay for small molecule activators of the nuclear factor-kappa B (NF-kB) signaling pathway (AID 651749; active means well fitted activation curve with a large enough effect in the signal ratio; the % refers to the signal ratio; further: series mostly up to about 77 µM; % of control where 0% means no effect); conditions: NF-kB-bla ME-180 cells, beta-lactamase FRET ratio, 16 h; active compounds read high
How it was run: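 Beta-lactamase reporter expression, controlled by NF-kB response elements in ME-180 cells, was quantified fluorometrically via FRET disruption; cells at 2,000/well had been incubated with 23 nL test compound for 16 hr.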

[9] = qHTS assay for small molecule disruptors of the mitochondrial membrane potential - 1 hr assay (AID 651754; calls by dose curve; further: on the % scale 0 is the no-effect control and ±100 the full control effect; nearly all actives have a fitted effect of over 35% in size)
How it was run: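 In this qHTS format, a 1 hr compound treatment of HepG2 cells precedes Mito-MPS staining, and membrane potential is judged from aggregate (red) against monomer (green) fluorescence intensity.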

[10] = qHTS assay for small molecule disruptors of the mitochondrial membrane potential - 5 hr assay (AID 651755; calls by dose curve; further: on the % scale 0 is the no-effect control and ±100 the full control effect; nearly all actives have a fitted effect of over 40% in size)
How it was run: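 Seed HepG2 overnight, add compound, incubate 5 hr at 37C and 5% CO2, stain 30 min with Mito-MPS, then measure monomer (490/535 nm) and aggregate (540/590 nm) fluorescence.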

[11] = biological target: Tumor necrosis factor (Homo sapiens) (UniProt P01375); assay: qHTS assay to identify small molecules that stimulate Tumor Necrosis Factor-alpha (TNF-alpha) secretion (AID 651757; active means well fitted curve in the direction sought with a large enough effect in the signal ratio; the % refers to the signal ratio; further: 0% is about no effect)
Tumor necrosis factor (Homo sapiens), sequence (P01375 whole entry, looked up): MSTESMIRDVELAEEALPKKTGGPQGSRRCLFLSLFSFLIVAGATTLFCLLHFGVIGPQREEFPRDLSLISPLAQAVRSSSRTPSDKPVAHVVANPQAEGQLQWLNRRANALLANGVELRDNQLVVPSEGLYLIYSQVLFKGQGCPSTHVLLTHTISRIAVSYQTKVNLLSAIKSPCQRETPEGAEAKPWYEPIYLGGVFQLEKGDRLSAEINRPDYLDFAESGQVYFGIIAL
How it was run: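 Using 3000 THP-1 cells per well, compounds and controls were applied for 17 hrs at 37 C. Detection followed with two labeled anti-TNF-alpha antibodies (cryptate donor, XL665 acceptor) for 3 hr at room temperature, measured by TR-FRET.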

[12] = qHTS assay for environmental chemicals that activate the Aryl hydrocarbon Receptor (AhR) signaling pathway (AID 651777); conditions: 1A2-DRE human hepatoma cells, luciferase, 24 h; active compounds read high; further: % of control where 0% means no effect; nearly all actives have a fitted effect of over 15% in size
How it was run: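 Luminescence (One-Glo, 30 min, room temperature) reports AhR-driven luciferase in stably transfected human hepatoma cells bearing DRE and CYP1A2 promoter. Cells (1,200/well) were treated with compound for 24 hr at 37 C in qHTS format.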

[13] = biological target: Peroxisome proliferator-activated receptor alpha (Homo sapiens) (UniProt Q07869); assay: qHTS assay for small molecule agonists of the peroxisome proliferator-activated receptor alpha (PPARalpha) signaling pathway (AID 651778); conditions: PathHunter PPARalpha complementation, chemiluminescence, 6 h; max response: active compounds read high; further: % of control where 0% means no effect
Peroxisome proliferator-activated receptor alpha (Homo sapiens), sequence (Q07869 whole entry, looked up): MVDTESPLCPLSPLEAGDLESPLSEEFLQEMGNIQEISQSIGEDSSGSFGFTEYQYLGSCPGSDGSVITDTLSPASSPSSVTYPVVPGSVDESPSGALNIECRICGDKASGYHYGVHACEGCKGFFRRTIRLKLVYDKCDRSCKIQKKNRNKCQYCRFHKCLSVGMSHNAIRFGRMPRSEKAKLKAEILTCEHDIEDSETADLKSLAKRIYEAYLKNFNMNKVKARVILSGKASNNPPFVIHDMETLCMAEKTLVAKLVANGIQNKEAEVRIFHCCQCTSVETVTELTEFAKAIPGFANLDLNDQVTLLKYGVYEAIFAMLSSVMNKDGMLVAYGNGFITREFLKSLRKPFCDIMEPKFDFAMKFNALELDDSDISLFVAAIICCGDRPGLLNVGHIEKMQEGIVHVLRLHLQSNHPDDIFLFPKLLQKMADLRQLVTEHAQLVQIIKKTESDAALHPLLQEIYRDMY
How it was run: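 Cells plated at 2,000/well and held overnight at 37 C, 5% CO2, then compound added by pin tool for 6 hr; after PathHunter detection reagent and 60 min at room temperature, chemiluminescence from enzyme complementation was read.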

CC(=O)/C(C)=N/O
inactive: Potency [1] | Potency [2] | Potency [3] | Potency [4] | Potency [5] | Potency [6]

NC(=O)c1ccccc1
inactive: Potency [1] | Potency [2] | Potency [3] | Potency [4] | Potency [5] | Potency [6] | Potency [7] | activation [8] 1.72% | outcome [9] | outcome [10] | outcome [11] | activation [12] 0.0429% | max response [13] 0.54%

C=CCN1CCc2c(cc(O)c(O)c2Br)[C@@H](c2ccccc2)C1
active: Potency [1] 7.08 µM
inactive: Potency [3] | Potency [4] | Potency [5]

COc1cc(C(O)C(=O)O)ccc1O (centres undefined)
inactive: Potency [1] | Potency [3] | Potency [4] | Potency [5] | Potency [6]
active: Potency [2] 2.82 µM

Oc1cc(O)c2c(c1)O[C@H](c1ccc(O)c(O)c1)[C@@H](O)C2
inactive: Potency [1] | Potency [3] | Potency [4] | Potency [5] | Potency [6]

COc1cc(/C=C(\C#N)C(=O)c2ccc(O)c(O)c2)cc(I)c1O
inactive: Potency [1] | Potency [3] | Potency [4] | Potency [5] | Potency [6]

CN(C)S(=O)(=O)c1ccc2c(c1)/C(=C/c1cc3c([nH]1)CCCC3)C(=O)N2
active: Potency [1] 7.94 µM
inactive: Potency [2] | Potency [3] | Potency [5] | Potency [6]
